Assay outcomes from PubChem BioAssay.
GRIN3A LBD mod: modulates the human NR3A ligand-binding domain. AID 1259313. 340,000 tested, 2.5% active. NR3A LBD differential scanning fluorimetry, Tm shift; 0% = protein alone, 100% = glycine-bound protein. Tm shift relative to glycine control, % at 25 µM;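 active = melting temperature shift of at least 10% of the positive control shift, at one fixed dose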
esBAF inh: inhibitors of esBAF chromatin remodeling in mouse ES cells. reporter increase, % at 12.5 µM. AID 602393. Bmi1-luciferase knock-in reporter, 24 h; 100% = twice the neutral-well signal. 350,000 tested, 2% active; in the data active = activation above about 40%; inconclusive = no clear call, values can overlap the other calls;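 note: 0% = median of the plate's neutral control wells and 100% = double that signal; a rise in the Bmi1 reporter signal indicates esBAF inhibition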
Vif inh: blocks HIV Vif function; HEK293T cells, Vif self-association by quenched fluorescence, imaging, 24 h; inhibition, % at 7.49 µM; 340,000 tested, 0.35% active; in the data active = inhibition above about 50%, passing the limit was not always enough; inconclusive = no clear call, values can overlap the other calls; inactive = below about 31%
SMARCA2 activ: increases SMARCA2 function in MMTV reporter cells. MG213 cells, MMTV-luciferase reporter, dexamethasone, overnight. activation, % at 9.1 µM. 370,000 tested, 1% active. AID 652017; in the data active = activation above about 7.8%;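 note: 0% = vehicle wells and 100% = reference activator wells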
SKN-1 inh: inhibitors of C. elegans SKN-1. C. elegans VP596 Pgst-4::GFP/RFP ratio, acrylamide-induced, 24 h. inhibition, % at 21.8 µM. 360,000 tested, 0.49% active;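 active = interference check ratio from 0.5 to 1.5 plus GFP to RFP signal ratio inhibition reaching or exceeding a fixed threshold, cut at about 30% in these data, passing the limit was not always enough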
NadD block: NadD (S. aureus) enzyme inhibition. purified NadD enzyme, colorimetric absorbance read-out. inhibition, % at 20 µM. 360,000 tested, 0.78% active. AID 602399; in the data active = inhibition above about 26%
SMARCA2 conf: SMARCA2 activation, confirmation screen; shares compounds with SMARCA2 activ; MG213 cells, MMTV-luciferase with dexamethasone, luminescence, overnight; MG213 cells expressing E1A, Rb sequestered; DMSO wells 0%, reference activator 100%; 3,500 tested, 30% active; AID 652260; activation, % at 9.1 µM;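 active = activation above its plate's cutoff, the mean activation of tested wells plus 3 SD, cut at about 7.9% in these data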
GAL4-VP16 Luc: counter-screen for SMARCA2 activators: GAL4-VP16 luciferase reporter activation; shares compounds with SMARCA2 activ; HEK293 GAL4-VP16 pG5luc reporter, luciferase luminescence; scaled: DMSO wells 0%, SAHA wells 100%; activation, % at 9.1 µM; 3,500 tested, 41% active; AID 686939;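 active = activation above the solvent-only control well mean plus 3 SD, averaged across control plates, cut at about 5.2% in these data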
Starred values were filed as active, the others as inactive; u = inconclusive; x = not tested or not shown. Shown are actives, neighbours in structure and some others; about 5.2% of the full set was active somewhere.

SMILES | GRIN3A LBD mod | esBAF inh | Vif inh | SMARCA2 activ | SKN-1 inh | NadD block | SMARCA2 conf | GAL4-VP16 Luc
O=C(NC1CC1)C1CCN(c2ncccn2)CC1 | -2 | -10 | -9 | 9.2* | 5 | 2 | -1 | 0
Cc1ccc(S(=O)(=O)N/N=C\C=C\c2ccccc2)cc1 | -32 | x | 0 | 0 | -8 | -2 | x | x
Oc1cccc(/C=N/N=C/c2cccc(O)c2O)c1O | -2 | 36 | 31 | 12* | -12 | -1 | 13* | 7.4*
CCCn1c2ccccc2c2nnc(SCCN3CCOCC3)nc21 | -1 | 1 | 9 | -1 | -1 | 0 | x | x
O=C(N[C@H]1C=C[C@H](CC(=O)N2CCOCC2)O[C@@H]1CO)c1ccccn1 | x | 1 | x | x | x | x | x | x
C[C@H](CO)N1C[C@H](C)[C@H](CN(C)S(=O)(=O)c2ccc(F)cc2)OCc2ccccc2-c2ccccc2C1=O | x | 1 | x | x | x | x | x | x
CNC[C@H]1Oc2c(NC(=O)Nc3ccc(F)cc3)cccc2C(=O)N([C@H](C)CO)C[C@@H]1C | x | 0 | x | x | x | x | x | x
COc1ccc(CCNC(=O)c2cc3c(=O)n4ccccc4nc3n(C3CCCCC3)c2=N)cc1 | 0 | -16 | 4 | 2 | -9 | 7 | x | x
Cn1cccc1CC(=O)NNC(=S)Nc1ccc(Cl)cc1 | -1 | x | 0 | -1 | 5 | -1 | x | x
C[C@@H]1CN([C@H](C)CO)C(=O)c2cc(NC(=O)C3CCCCC3)ccc2O[C@@H](C)CCCCO[C@@H]1CN(C)C(=O)c1ccncc1 | x | 1 | x | x | x | x | x | x
Cc1cccn2c(=O)c3cc(C(=O)NC4CCCC4)c(=N)n(C4CCCCC4)c3nc12 | -2 | -5 | 2 | 8.2* | 18 | -3 | 8.3* | -1
COCC#Cc1cnc2c(c1)C(=O)N([C@@H](C)CO)C[C@H](C)[C@@H](CN(C)S(C)(=O)=O)O2 | x | 1 | x | x | x | x | x | x
O=C1NC2c3c(I)sc(I)c3C(=O)C2O1 (centres undefined) | 1 | -1 | 17 | 8.7* | -15 | 0 | -4 | 0
COc1cccc(C(=O)Nc2ccc(NC(=O)C(C)C)nc2)c1 | 0 | 6 | -6 | 8.5* | -9 | 3 | 2 | 3
C#CCn1c2ccccc2c2nc3ccccc3nc21 | -3 | u | -12 | 9.3* | 27 | -5 | 5 | 3
CCS(=O)(=O)Nc1ccc2c(c1)C(=O)N(C)C[C@@H](OC)[C@@H](C)CN(C(=O)C1CCC1)[C@H](C)CO2 | x | -2 | x | x | x | x | x | x
O=C(Nc1ccc2c(c1)OCO2)C(=O)c1c[nH]c2ccccc12 | 0 | 11 | 7 | 9.2* | 13 | -1 | 4 | 7.7*
Cc1nc2cc(-c3ccc(Cl)cc3)nn2c(NCCN(C)C)c1C | 1 | x | -12 | 9.9* | 12 | -7 | 19* | 7.9*
Cc1nn(C)c(C)c1CNC(=O)Nc1ccc(Cl)cc1 | -2 | 26 | -3 | 9.5* | -6 | -5 | 1 | 6.4*
Clc1ccc(CO/N=C2\CCCc3nonc32)cc1 | -1 | x | -4 | 13* | 26 | -6 | 8.1* | 4
Cc1ccc(S(=O)(=O)NN=CC2(c3ccccc3)CC2)cc1 | x | 0 | u | 9.8* | -4 | 0 | -1 | -1
Cn1ncc2c(Nc3ccc(O)cc3)nc(Cl)nc21 | x | -3 | -2 | 18* | -3 | -1 | 5 | 2
CCOc1ccc(/C=N/NC(=O)C2CC2)cc1OC | 0 | -6 | x | 2 | 19 | 0 | x | x
C/C(CC(=O)Nc1ccc2c(c1)OCCO2)=N\NC(=O)c1ccccn1 | 0 | 52* | 6 | 9.5* | 1 | 2 | 2 | 2
O=C1c2ccccc2S(=O)(=O)N1CC1CC(c2ccccc2Cl)=NO1 (centres undefined) | -2 | 14 | -6 | 1 | 16 | -6 | x | x
Cn1cccc1CC(=O)NNC(=S)Nc1ccccc1Cl | -2 | x | 22 | 8.3* | 0 | -3 | -2 | 4
C[C@H](NC(=O)C[C@H]1C[C@H]2c3cc(NC(=O)CN(C)C)ccc3O[C@H]2[C@H](CO)O1)c1ccccc1 | x | -3 | x | x | x | x | x | x
COc1ccc(COC(=O)c2nc3nc(C)cc(C)n3n2)cc1F | 0 | -3 | 1 | 8.2* | -10 | 3 | -2 | 0
